# Laboratory results from PubChem BioAssay (EPA / NIEHS).
# “And” between values parts separate entries of the source, which are not always exact repeats. Equal values may be shown once. Inconclusive results are not listed. Some structures have more than one record in an assay (separate samples or runs), and their calls can disagree. The source made the active and inactive calls. The calls were made as follows: active = hit-call score of the fitted dose curve at least 0.9, where 1 is the maximum; inconclusive = response in the unintended direction; inactive = score below 0.9.
# What was measured:
# [1] = system: NCBI gene 100848466; assay: NVS_NR_bPR: NovaScreen (NVS) Nuclear Receptor Binding Assay for bovine Progextron Receptor (PR) (AID 2283343);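 as to AC50: actives lower bound radioligand signal below DMSO meaning displacement of the label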
# In short: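 Bovine uterine membrane preparation; radioligand displacement read by scintillation counting 18 h after dosing. Primary screen single concentration, 25 uM, in duplicate; actives followed up in concentration series. Signal loss versus DMSO baseline.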
# [2] = biological target: human Constitutive Androstane Receptor (CAR), NR1I3 (gene 9970) (UniProt Q14994); assay: NVS_NR_hCAR_Antagonist: NovaScreen (NVS) Nuclear Receptor Binding Assay for human Constitutive Androstane Receptor Antagonism (CAR) (AID 2283344)
# Sequence of human Constitutive Androstane Receptor (CAR), NR1I3 (gene 9970) (Q14994 whole entry, looked up): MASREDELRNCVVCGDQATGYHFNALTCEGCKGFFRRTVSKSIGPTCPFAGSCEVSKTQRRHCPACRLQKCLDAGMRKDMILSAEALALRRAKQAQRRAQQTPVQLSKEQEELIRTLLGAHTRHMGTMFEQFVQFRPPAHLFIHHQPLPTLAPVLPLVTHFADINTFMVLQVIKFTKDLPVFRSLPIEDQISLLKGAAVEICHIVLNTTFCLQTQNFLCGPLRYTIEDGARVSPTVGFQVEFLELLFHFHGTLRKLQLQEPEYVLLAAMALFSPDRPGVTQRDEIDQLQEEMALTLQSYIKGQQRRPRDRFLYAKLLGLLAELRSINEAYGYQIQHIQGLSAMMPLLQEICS
# In short: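 Cell-free TR-FRET binding read 1 h after dosing, antagonist mode; loss of signal versus DMSO baseline. Primary screen in duplicate at a single 25 uM; actives retested in concentration series.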
# [3] = biological target: Androgen Receptor/SRC-1 Co-activator, AR (gene 367) (UniProt P10275); assay: OT_AR_ARSRC1_0960: Odyssey Thera (OT) 16-hour HEK293T Protein-Complementation Assay for Androgen Receptor/SRC-1 Co-activator (AID 2283353);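 also: actives raise the signal above DMSO so potency reflects increased AR and SRC-1 complex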
# Sequence of Androgen Receptor/SRC-1 Co-activator, AR (gene 367) (P10275 whole entry, looked up, the tested form may be a part): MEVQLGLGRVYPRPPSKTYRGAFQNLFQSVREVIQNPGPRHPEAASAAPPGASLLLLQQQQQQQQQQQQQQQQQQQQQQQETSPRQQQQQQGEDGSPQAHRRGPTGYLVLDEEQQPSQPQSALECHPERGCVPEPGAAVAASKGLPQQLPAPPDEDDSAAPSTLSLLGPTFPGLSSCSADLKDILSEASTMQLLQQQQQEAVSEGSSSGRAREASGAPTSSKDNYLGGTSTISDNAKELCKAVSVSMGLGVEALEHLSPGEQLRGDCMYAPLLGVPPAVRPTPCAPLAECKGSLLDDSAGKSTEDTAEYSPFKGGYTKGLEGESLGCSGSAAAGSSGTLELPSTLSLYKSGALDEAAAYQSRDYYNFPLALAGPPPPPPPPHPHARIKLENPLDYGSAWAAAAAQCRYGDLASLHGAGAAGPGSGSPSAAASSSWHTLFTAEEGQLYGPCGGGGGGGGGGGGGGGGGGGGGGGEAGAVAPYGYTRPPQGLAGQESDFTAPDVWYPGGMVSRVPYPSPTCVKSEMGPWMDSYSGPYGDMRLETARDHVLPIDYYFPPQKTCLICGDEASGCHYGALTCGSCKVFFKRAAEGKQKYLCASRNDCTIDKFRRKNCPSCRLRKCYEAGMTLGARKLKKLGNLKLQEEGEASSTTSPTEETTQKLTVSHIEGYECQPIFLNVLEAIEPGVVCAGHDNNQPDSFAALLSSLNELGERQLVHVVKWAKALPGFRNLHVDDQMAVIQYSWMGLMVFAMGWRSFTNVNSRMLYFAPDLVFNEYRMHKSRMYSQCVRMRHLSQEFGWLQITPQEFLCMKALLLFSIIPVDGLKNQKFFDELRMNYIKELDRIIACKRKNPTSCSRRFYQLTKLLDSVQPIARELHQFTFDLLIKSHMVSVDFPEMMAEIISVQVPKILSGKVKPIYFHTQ
# In short: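 HEK293T cells stably expressing AR and SRC-1 fused to split Venus YFP fragments via (Gly4Ser)2 linkers were dosed for 16 h. Nuclear/cytoplasmic fluorescence ratio at 488 nm, ≥400 cells per image, fitted for gain of signal versus DMSO.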
# [4] = biological target: Estrogen receptor beta (Homo sapiens) (UniProt Q92731); assay: OT_ER_ERbERb_0480: Odyssey Thera (OT) 8-hour HEK293T Protein-Complementation Assay for Estrogen Receptor-beta/-beta Homodimer (AID 2283357);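 also: active means signal gain over DMSO baseline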
# Sequence of Estrogen receptor beta (Homo sapiens) (Q92731 whole entry, looked up, the tested form may be a part): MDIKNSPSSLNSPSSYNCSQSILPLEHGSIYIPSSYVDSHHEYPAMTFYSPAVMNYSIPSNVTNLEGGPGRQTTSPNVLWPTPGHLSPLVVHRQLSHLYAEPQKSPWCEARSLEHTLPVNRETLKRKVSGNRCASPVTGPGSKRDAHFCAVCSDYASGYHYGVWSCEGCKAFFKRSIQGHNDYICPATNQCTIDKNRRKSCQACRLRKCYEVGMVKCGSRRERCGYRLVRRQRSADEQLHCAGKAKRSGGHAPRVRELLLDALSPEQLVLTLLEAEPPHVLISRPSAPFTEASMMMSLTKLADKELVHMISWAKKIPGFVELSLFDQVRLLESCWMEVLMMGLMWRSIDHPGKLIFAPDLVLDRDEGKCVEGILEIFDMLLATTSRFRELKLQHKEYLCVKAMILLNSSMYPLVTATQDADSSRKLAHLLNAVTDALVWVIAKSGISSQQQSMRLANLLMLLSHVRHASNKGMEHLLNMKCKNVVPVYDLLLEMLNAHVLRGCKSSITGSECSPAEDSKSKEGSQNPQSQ
# In short: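 Fluorescence intensity, nuclear for agonists and nuclear plus cytoplasmic for antagonists, was quantified by laser scanning cytometry versus vehicle after 8 h treatment. The cells were HEK293T stably carrying ER beta LBD fragment-complementation partners.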
# [5] = biological target: PGR (gene 5241) (UniProt P06401); assay: NVS_NR_hPR: NovaScreen (NVS) Nuclear Receptor Binding Assay for human Progestron Receptor (PR) (AID 2283360);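 also: active means loss of bound radioligand signal versus DMSO baseline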
# Sequence of PGR (gene 5241) (P06401 whole entry, looked up): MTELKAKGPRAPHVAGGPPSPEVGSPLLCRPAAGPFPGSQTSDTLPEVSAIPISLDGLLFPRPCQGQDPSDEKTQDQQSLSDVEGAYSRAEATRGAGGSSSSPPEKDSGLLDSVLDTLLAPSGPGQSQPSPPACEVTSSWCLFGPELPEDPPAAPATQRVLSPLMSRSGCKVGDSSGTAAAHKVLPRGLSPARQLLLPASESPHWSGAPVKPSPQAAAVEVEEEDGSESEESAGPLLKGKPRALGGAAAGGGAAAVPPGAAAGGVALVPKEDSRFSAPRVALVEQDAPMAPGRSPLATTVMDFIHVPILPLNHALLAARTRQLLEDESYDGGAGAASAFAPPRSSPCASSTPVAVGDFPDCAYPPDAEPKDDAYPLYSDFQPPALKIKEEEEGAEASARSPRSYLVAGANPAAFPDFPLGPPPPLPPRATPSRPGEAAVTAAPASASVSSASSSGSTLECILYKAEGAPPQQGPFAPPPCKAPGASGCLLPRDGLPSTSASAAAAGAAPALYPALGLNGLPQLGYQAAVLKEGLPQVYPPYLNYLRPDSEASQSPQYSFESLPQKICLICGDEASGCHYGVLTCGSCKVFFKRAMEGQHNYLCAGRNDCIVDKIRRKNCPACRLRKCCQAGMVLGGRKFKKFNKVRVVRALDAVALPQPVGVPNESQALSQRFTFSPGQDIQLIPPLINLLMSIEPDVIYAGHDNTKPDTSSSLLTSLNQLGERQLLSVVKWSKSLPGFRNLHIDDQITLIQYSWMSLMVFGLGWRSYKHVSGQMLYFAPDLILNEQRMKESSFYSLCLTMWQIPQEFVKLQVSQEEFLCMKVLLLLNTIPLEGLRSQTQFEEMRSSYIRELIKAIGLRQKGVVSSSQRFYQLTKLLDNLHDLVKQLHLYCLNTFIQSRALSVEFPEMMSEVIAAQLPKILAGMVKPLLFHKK
# In short: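 Radioligand competition binding on receptor extracted from T47D cells, read by scintillation counting 18 h after dosing. Loss of signal versus DMSO; primary screen in duplicate at 25 uM, actives followed in concentration series.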
# [6] = biological target: rat Glutamate, MK-801 Agonist Site (GluNMDA_MK801), Grin1 (gene 24408) (UniProt P35439); assay: NVS_LGIC_rGluNMDA_MK801_Agonist: NovaScreen (NVS) Ligand-Gated Ion Channel Assay for rat Glutamate, MK-801 Agonist Site (GluNMDA_MK801) (AID 2283340)
# In short: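 Radioligand binding at MK-801 site in rat forebrain membranes, 1.5 h incubation, filter-based scintillation counting. Initially 25 uM in duplicate; actives then run in concentration-response up to 50 uM, fitted for gain of signal versus DMSO.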
# [7] = system: guinea pig Histamine Receptor (H2), gene 100729734; assay: NVS_GPCR_gH2: NovaScreen (NVS) G Protein-Coupled Receptor Assay for guinea pig Histamine Receptor (H2) (AID 2283342)
# In short: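 Radioligand displacement on guinea pig striatal membranes, 1 h after dosing, filter-based scintillation counting; loss of signal versus DMSO. Single-point screen at 25 uM in duplicate, then concentration-response up to 50 uM.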
# [8] = biological target: chimpanzee Androgen Receptor (AR), AR (gene 747460) (UniProt O97775); assay: NVS_NR_cAR: NovaScreen (NVS) Nuclear Receptor Binding Assay for chimpanzee Androgen Receptor (AR) (AID 2283346);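 also: radioligand displacement from AR measured by scintillation counting in a cell-free assay; a loss of bound radioligand signal versus DMSO counts as binding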
# Sequence of chimpanzee Androgen Receptor (AR), AR (gene 747460) (O97775 whole entry, looked up): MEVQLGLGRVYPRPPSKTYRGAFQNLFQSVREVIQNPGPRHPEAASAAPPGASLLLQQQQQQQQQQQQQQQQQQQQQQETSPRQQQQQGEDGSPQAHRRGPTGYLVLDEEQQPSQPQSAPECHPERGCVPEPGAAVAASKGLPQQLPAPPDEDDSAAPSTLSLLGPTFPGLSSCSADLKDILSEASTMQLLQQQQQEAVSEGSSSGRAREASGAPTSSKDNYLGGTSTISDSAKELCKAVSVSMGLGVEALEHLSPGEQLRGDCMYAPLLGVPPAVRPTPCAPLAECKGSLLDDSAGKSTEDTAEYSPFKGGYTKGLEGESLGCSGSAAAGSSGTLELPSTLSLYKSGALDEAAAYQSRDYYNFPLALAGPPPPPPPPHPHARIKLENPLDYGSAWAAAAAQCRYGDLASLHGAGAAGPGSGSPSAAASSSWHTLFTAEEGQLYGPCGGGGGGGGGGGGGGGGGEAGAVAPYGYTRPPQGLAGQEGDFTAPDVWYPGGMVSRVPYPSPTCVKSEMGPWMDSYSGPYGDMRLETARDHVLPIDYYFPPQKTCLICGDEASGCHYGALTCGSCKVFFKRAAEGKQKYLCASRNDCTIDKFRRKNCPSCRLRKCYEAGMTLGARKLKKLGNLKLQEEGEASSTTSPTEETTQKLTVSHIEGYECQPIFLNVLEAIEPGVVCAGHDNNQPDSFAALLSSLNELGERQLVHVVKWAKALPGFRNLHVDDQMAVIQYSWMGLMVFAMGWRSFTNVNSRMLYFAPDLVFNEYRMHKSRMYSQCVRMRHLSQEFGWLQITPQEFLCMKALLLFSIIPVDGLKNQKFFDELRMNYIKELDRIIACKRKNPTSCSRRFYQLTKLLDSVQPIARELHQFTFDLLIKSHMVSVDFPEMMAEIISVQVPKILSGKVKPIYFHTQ
# In short: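 Radioligand binding to chimpanzee AR expressed in Sf9/Sf21 cells, cell-free, measured 72 h after dosing by lysate-based scintillation counting. Loss of signal vs DMSO; initial duplicate screen at 25 uM, actives retested in concentration series.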
# [9] = biological target: Small conductance calcium-activated potassium channel protein 1 (Rattus norvegicus) (UniProt P70606); assay: NVS_IC_rKCaCh: NovaScreen (NVS) Ion Channel Assay for rat Potassium Channel, Ca2+ Act., VI (KCaCh) (AID 2283336)
# In short: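 Radioligand binding to rat forebrain membranes, cell-free, read 1 hour after dosing by filter-based scintillation counting. Compounds first run in duplicate at 25 uM, actives then in concentration series; loss of signal vs DMSO indicates displacement.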
# [10] = biological target: bovine Estrogen Receptor (ER), ESR1 (gene 407238) (UniProt P49884); assay: NVS_NR_bER: NovaScreen (NVS) Nuclear Receptor Binding Assay for bovine Estrogen Receptor (ER) (AID 2283345);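 also: actives lower the bound radioligand count which means they displace the ER ligand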
# Sequence of bovine Estrogen Receptor (ER), ESR1 (gene 407238) (P49884 whole entry, looked up): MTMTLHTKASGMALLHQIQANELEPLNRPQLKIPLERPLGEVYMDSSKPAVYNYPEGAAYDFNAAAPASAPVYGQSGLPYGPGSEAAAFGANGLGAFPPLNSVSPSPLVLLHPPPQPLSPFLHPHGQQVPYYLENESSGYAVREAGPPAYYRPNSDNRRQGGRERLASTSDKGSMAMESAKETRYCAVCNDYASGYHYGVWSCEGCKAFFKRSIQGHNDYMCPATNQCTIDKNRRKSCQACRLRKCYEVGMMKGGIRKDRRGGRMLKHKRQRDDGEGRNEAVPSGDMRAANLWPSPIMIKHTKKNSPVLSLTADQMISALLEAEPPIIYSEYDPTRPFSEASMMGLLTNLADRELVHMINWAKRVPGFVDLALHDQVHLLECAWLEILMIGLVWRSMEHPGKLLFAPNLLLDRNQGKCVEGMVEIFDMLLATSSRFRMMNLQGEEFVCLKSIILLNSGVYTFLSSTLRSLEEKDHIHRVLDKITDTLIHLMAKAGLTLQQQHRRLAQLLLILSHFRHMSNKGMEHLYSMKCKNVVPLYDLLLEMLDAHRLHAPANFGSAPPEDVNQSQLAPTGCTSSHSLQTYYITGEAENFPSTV
# In short: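 Cell-free radioligand binding with bovine uterine membrane extracts, read 18 hours after dosing by scintillation counting. Loss of signal versus DMSO baseline indicates displacement. Primary screen run in duplicate at 25 uM, actives followed in concentration series.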
# [11] = biological target: Estrogen receptor (Homo sapiens) (UniProt P03372); assay: NVS_NR_hER: NovaScreen (NVS) Nuclear Receptor Binding Assay for human Estrogen Receptor (ER) (AID 2283348)
# Sequence of Estrogen receptor (Homo sapiens) (P03372 whole entry, looked up, the tested form may be a part): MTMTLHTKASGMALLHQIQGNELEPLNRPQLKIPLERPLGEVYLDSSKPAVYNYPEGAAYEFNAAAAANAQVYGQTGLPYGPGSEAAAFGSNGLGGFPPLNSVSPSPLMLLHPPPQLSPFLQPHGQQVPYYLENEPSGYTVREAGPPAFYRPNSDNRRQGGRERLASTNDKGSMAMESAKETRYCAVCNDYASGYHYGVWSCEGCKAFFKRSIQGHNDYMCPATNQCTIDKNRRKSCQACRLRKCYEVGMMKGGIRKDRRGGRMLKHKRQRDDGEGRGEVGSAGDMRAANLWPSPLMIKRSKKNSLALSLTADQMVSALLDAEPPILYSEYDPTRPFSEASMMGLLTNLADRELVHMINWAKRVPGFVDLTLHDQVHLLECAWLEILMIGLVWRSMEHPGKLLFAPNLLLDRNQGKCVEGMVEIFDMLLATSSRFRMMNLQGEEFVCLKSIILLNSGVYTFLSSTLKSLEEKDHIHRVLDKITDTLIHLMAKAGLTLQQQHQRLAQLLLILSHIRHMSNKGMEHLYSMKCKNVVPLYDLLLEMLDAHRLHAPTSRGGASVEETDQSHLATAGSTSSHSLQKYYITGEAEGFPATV
# In short: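 Radioligand competitive displacement binding to estrogen receptor from MCF7 extract, cell-free; 18 h after dosing, scintillation read-out. Primary screen in duplicate at 25 uM; actives followed up in concentration series; loss of signal vs DMSO.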
# [12] = biological target: Estrogen receptor (Homo sapiens) (UniProt P03372); assay: OT_ER_ERaERa_1440: Odyssey Thera (OT) 24-hour HEK293T Protein-Complementation Assay for Estrogen Receptor-alpha/-alpha Homodimer (AID 2283349);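 also: hits raise fluorescence above DMSO for agonists and antagonists alike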
# In short: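 HEK293T cells stably expressing the human ER alpha ligand-binding domain (aa 310-547) as a homodimer PCA were dosed for 24 hours. Fluorescence intensity was read by laser scanning cytometry, and gain of signal was fitted relative to DMSO vehicle.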
# [13] = biological target: Estrogen receptor (Homo sapiens) (UniProt P03372); assay: OT_ER_ERaERa_0480: Odyssey Thera (OT) 8-hour HEK293T Protein-Complementation Assay for Estrogen Receptor-alpha/-alpha Homodimer (AID 2283351);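 also: rise in fluorescence from reassembled reporter fragments on ERα LBD homodimer in nucleus or whole cell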
# In short: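 HEK293T cells stably expressing the human ERα ligand-binding domain (aa 310-547) as a homodimer PCA were dosed with compound for 8 h. Gain of fluorescence intensity versus DMSO vehicle was read by laser scanning cytometry.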
# [14] = biological target: T1, Estrogen receptor (Homo sapiens) + Estrogen receptor beta (Homo sapiens) (UniProt P03372+Q92731); assay: OT_ER_ERaERb_0480: Odyssey Thera (OT) 8-hour HEK293T Protein-Complementation Assay for Estrogen Receptor-alpha/-beta Heterodimer (AID 2283352)
# T1 sequence (P03372 whole entry, looked up, the tested form may be a part): as above
# T1 sequence (Q92731 whole entry, looked up, the tested form may be a part): as the sequence (Q92731 whole entry, looked up, the tested form may be a part) above
# In short: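 Human HEK293T cells were treated for 8 hours and receptor heterodimerisation was detected through reconstitution of a fluorescent reporter split between ER-alpha and ER-beta ligand-binding domains. Activity was analysed as gain of signal against DMSO.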
# [15] = biological target: T1, Estrogen receptor (Homo sapiens) + Estrogen receptor beta (Homo sapiens); assay: OT_ER_ERaERb_1440: Odyssey Thera (OT) 24-hour HEK293T Protein-Complementation Assay for Estrogen Receptor-alpha/-beta Homodimer (AID 2283356);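 also: heteromer of ER alpha and ER beta binding domains; hits raise reporter fluorescence and both agonists and antagonists give an increase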
# In short: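 24 h exposure; HEK293T PCA cells with ERα/ERβ LBD fragments; signal rise in nuclear or whole-cell fluorescence over vehicle.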
# [16] = biological target: bovine Gamma-Aminobutyric Acid Type A Receptor Agonist (GABAR Agonist), GABRA1 (gene 780973) (UniProt P08219); assay: NVS_LGIC_bGABAR_Agonist: NovaScreen (NVS) Ligand-Gated Ion Channel Assay for bovine Gamma-Aminobutyric Acid Type A Receptor Agonist (GABAR Agonist) (AID 2283338)
# In short: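 Radioligand binding to bovine cerebellar membranes in agonist format, read by filter-based scintillation counting after 1 h. Primary screen in duplicate at 25 uM, with actives followed in concentration series. Gain of signal versus DMSO.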
# [17] = biological target: Retinoic acid receptor alpha (Homo sapiens) (UniProt P10276); assay: NVS_NR_hRAR_Antagonist: NovaScreen (NVS) Nuclear Receptor Binding Assay for human Retinoic Acid Alpha Receptor Antagonism (RAR) (AID 2283358)
# In short: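 Cell-free TR-FRET binding assay with extracted human RARalpha in antagonist mode, read 2 h after dosing. Loss of signal was fitted relative to DMSO; the primary screen used 25 uM in duplicate, with concentration series on follow-up.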
# [18] = biological target: Bile acid receptor (Homo sapiens) (UniProt Q96RI1); assay: NVS_NR_hFXR_Antagonist: NovaScreen (NVS) Nuclear Receptor Binding Assay for human Farnesoid X Receptor Antagonism (FXR) (AID 2283350)
# In short: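 Cell-free TR-FRET ligand-binding read-out on human FXR (NR1H4) in antagonist mode, measured 1 h after dosing. Primary screen in duplicate at 25 uM, actives retested in concentration series; signal loss scored versus DMSO.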
compound,measurement,setting,value
CCCCOCCOCCOCc1cc2c(cc1CCC)OCO2,outcome,[1],inactive
same,outcome,[2],inactive
same,outcome,[3],inactive
same,outcome,[4],inactive
same,outcome,[5],inactive
C=CCOC(Cn1ccnc1)c1ccc(Cl)cc1Cl (centres undefined),outcome,[6],inactive
same,AC50,[7],6.78 µM (active)
same,AC50,[1],13 µM (active)
same,AC50,[2],9.8 µM (active)
same,AC50,[8],9.9 µM (active)
same,outcome,[4],inactive
CC(=O)[C@H]1CC[C@H]2[C@@H]3CCC4=CC(=O)CC[C@]4(C)[C@H]3CC[C@]12C,outcome,[9],inactive
same,AC50,[1],0.00229 µM (active)
same,AC50,[10],12.4 µM (active)
same,outcome,[10],inactive
same,outcome,[11],inactive
same,outcome,[12],inactive
same,outcome,[13],inactive
same,outcome,[14],inactive
same,outcome,[15],inactive
same,outcome,[4],inactive
COc1nc(C)nc(NC(=O)NS(=O)(=O)c2ccccc2OCCCl)n1,outcome,[16],inactive
COC(=O)c1ccc(CNS(C)(=O)=O)cc1S(=O)(=O)NC(=O)Nc1nc(OC)cc(OC)n1,outcome,[2],inactive
same,outcome,[11],inactive
same,outcome,[17],inactive
O=C(c1ccc(O)cc1O)c1ccc(O)cc1O,AC50,[1],16.4 µM (active)
same,AC50,[8],2.73 µM (active)
same,AC50,[11],59.6 nM (active) [middle of 4 runs]
same,AC50,[12],7.6 µM (active) and 7.51 µM (active) and 9.91 µM (active)
same,AC50,[13],6.81 µM (active) and 6.26 µM (active) and 6.64 µM (active)
same,AC50,[14],2.03 µM (active) and 1.72 µM (active) and 2.14 µM (active)
same,AC50,[3],10.2 µM (active) and 9.93 µM (active) and 10.7 µM (active)
same,AC50,[15],12.6 µM (active) and 8.31 µM (active) and 9.09 µM (active)
same,AC50,[4],1.6 µM (active) and 1.63 µM (active) and 1.4 µM (active)
same,AC50,[5],11.2 µM (active)
Cc1nn(C)c(Oc2ccccc2)c1C=NOCc1ccc(C(=O)OC(C)(C)C)cc1,AC50,[1],11 µM (active)
same,outcome,[10],inactive
same,outcome,[11],inactive
same,outcome,[12],inactive
same,outcome,[13],inactive
same,outcome,[14],inactive
same,outcome,[3],inactive
same,outcome,[15],inactive
same,outcome,[4],inactive
same,outcome,[5],inactive
C[C@]12C[C@H](O)[C@H]3[C@@H](CCC4=CC(=O)CC[C@@]43C)[C@@H]1CC[C@@H]2C(=O)CO,AC50,[1],0.875 µM (active)
same,outcome,[10],inactive
same,AC50,[8],4.56 µM (active)
same,outcome,[11],inactive
same,outcome,[12],inactive
same,outcome,[13],inactive
same,outcome,[14],inactive
same,outcome,[15],inactive
same,outcome,[4],inactive
same,AC50,[5],0.403 µM (active)
S=C([S-])NCCNC(=S)[S-].[Mn+2],outcome,[6],inactive
same,outcome,[4],inactive
c1ccc(Nc2ccccc2)cc1,outcome,[1],inactive
same,AC50,[4],50.8 µM (active)
same,outcome,[5],inactive
CCOC(=O)[C@H](C)Oc1ccc(Oc2nc3ccc(Cl)cc3o2)cc1,AC50,[2],0.182 µM (active)
CCC(O)=C1C(=O)CC(C(=O)O)CC1=O (centres undefined),outcome,[2],inactive
N#CSCSc1nc2ccccc2s1,outcome,[1],inactive
same,outcome,[12],inactive
same,AC50,[18],4.96 µM (active)
same,outcome,[13],inactive
same,AC50,[3],12.1 µM (active)
same,outcome,[15],inactive
same,outcome,[4],inactive
same,outcome,[5],inactive
CC(=O)S[C@@H]1CC2=CC(=O)CC[C@]2(C)[C@H]2CC[C@@]3(C)[C@@H](CC[C@@]34CCC(=O)O4)[C@H]12,AC50,[1],1.53 µM (active)
same,outcome,[10],inactive
same,AC50,[8],6.35 nM (active) and 29.2 nM (active)
same,outcome,[11],inactive
same,outcome,[12],inactive
same,outcome,[13],inactive
same,outcome,[14],inactive
same,outcome,[15],inactive
same,outcome,[4],inactive
